Results from PubChem BioAssay AID1159580 (chemical genetic matrix, 2015).
Values joined by “and” are separate entries in the source; they are usually repeats but may differ in a detail not shown here. Equal entries are not always repeated. The campaign covered roughly 5,500 compounds. About 2,000 (36%) were called active. About 18% were inconclusive and are not listed. No stated cut-off is given here; in the data, active means normalized growth mostly below about 0.91 (no sharp cut-off); inconclusive means no clear call, values can overlap the other calls; inactive means mostly above about 0.92. The list shows a part of the results.

Assay: chemical genetic growth profiling, strain panel (AID 1159580);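 further: tested at 20 µM; growth read once vehicle control cultures reached saturation at 30 °C; 1 = growth at the plate median or of vehicle wells; lower values mean less growth of the strain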
Conditions: growth OD

Measured: normalized growth

CN(C)c1nc(N(C)C)nc(N(C)C)n1
inactive: S. cerevisiae deletion strains, locus YKL009W, strain mrt4, active compounds read low 1 | S. cerevisiae deletion strains, locus YKL068W, active compounds read low 1.01 | S. cerevisiae deletion strains, locus YKL085W, strain MDH1 (second series), active compounds read low 1.01 | S. cerevisiae deletion strains, locus YKL085W, strain MDH1, active compounds read low 1.01 | S. cerevisiae deletion strains, locus YKL160W, strain elf1, active compounds read low 0.985 | S. cerevisiae deletion strains, locus YKL190W, strain CNB1, active compounds read low 1.01 | S. cerevisiae deletion strains, locus YKR001C, strain vps1, active compounds read low 1.01 | S. cerevisiae deletion strains, locus YKR026C, strain gcn3, active compounds read low 0.978 | S. cerevisiae deletion strains, locus YKR091W, strain srl3, active compounds read low 0.962 | S. cerevisiae deletion strains, locus YLL001W, strain dnm1, active compounds read low 0.969 | S. cerevisiae deletion strains, locus YLL026W, active compounds read low 0.977 | S. cerevisiae deletion strains, locus YLL041C, strain sdh2, active compounds read low 0.983 | S. cerevisiae deletion strains, locus YLR027C, strain aat2, active compounds read low 0.969 | S. cerevisiae deletion strains, locus YLR039C, strain RIC1, active compounds read low 0.964 | S. cerevisiae deletion strains, locus YLR058C, strain SHM2, active compounds read low 1.01 | S. cerevisiae deletion strains, locus YLR102C, strain apc9, active compounds read low 1.01 | S. cerevisiae deletion strains, locus YLR113W, strain HOG1, active compounds read low 0.948 | S. cerevisiae deletion strains, locus YLR221C, strain rsa3, active compounds read low 0.945 | S. cerevisiae deletion strains, locus YLR258W, strain gsy2, active compounds read low 0.987 | S. cerevisiae deletion strains, locus YLR262C, strain YPT6 (second series), active compounds read low 0.932 | S. cerevisiae deletion strains, locus YLR262C, strain YPT6, active compounds read low 0.986 | S. cerevisiae deletion strains, locus YLR268W, strain sec22, active compounds read low 1.02 | S. cerevisiae deletion strains, locus YLR320W, strain mms22, active compounds read low 0.949 | S. cerevisiae deletion strains, locus YLR330W, strain CHS5, active compounds read low 1.01 | S. cerevisiae deletion strains, locus YLR342W, strain FKS1 (second series), active compounds read low 1 | S. cerevisiae deletion strains, locus YLR342W, strain FKS1, active compounds read low 0.968 | S. cerevisiae deletion strains, locus YLR357W, strain rsc2, active compounds read low 0.978 | S. cerevisiae deletion strains, locus YLR370C, strain arc18, active compounds read low 0.964 | S. cerevisiae deletion strains, locus YLR371W, strain rom2, active compounds read low 1.01 | S. cerevisiae deletion strains, locus YLR384C, strain iki3, active compounds read low 0.951 | S. cerevisiae deletion strains, locus YLR418C, strain cdc73, active compounds read low 1.05 | S. cerevisiae deletion strains, locus YML016C, strain PPZ1, active compounds read low 1.01 | S. cerevisiae deletion strains, locus YML032C, strain rad52, active compounds read low 1.02 | S. cerevisiae deletion strains, locus YML120C, strain ndi1, active compounds read low 0.952 | S. cerevisiae deletion strains, locus YML124C, strain tub3, active compounds read low 1.02 | S. cerevisiae deletion strains, locus YMR058W, strain fet3, active compounds read low 0.969 | S. cerevisiae deletion strains, locus YMR078C, strain ctf18, active compounds read low 1.02 | S. cerevisiae deletion strains, locus YMR125W, strain sto1, active compounds read low 0.97 | S. cerevisiae deletion strains, locus YMR129W, active compounds read low 0.992 | S. cerevisiae deletion strains, locus YMR205C, strain PFK2, active compounds read low 0.945 | S. cerevisiae deletion strains, locus YMR223W, strain ubp8, active compounds read low 1.02 | S. cerevisiae deletion strains, locus YMR231W, strain pep5, active compounds read low 0.979 | S. cerevisiae deletion strains, locus YMR263W, strain SAP30, active compounds read low 1.01 | S. cerevisiae deletion strains, locus YMR307W, strain GAS1, active compounds read low 1.03 and 1.01 | S. cerevisiae deletion strains, locus YNL067W, strain RPL9B, active compounds read low 1 | S. cerevisiae deletion strains, locus YNL071W, strain lat1, active compounds read low 0.982 | S. cerevisiae deletion strains, locus YNL128W, strain TEP1, active compounds read low 1.02 | S. cerevisiae deletion strains, locus YNL153C, strain GIM3, active compounds read low 0.995 | S. cerevisiae deletion strains, locus YNL175C, strain NOP13, active compounds read low 0.992 | S. cerevisiae deletion strains, locus YNL183C, strain NPR1, active compounds read low 0.92 | S. cerevisiae deletion strains, locus YNL197C, strain WHI3, active compounds read low 0.997 | S. cerevisiae deletion strains, locus YNL209W, strain ssb2, active compounds read low 0.978 | S. cerevisiae deletion strains, locus YNL224C, strain SQS1, active compounds read low 0.993 | S. cerevisiae deletion strains, locus YNL233W, strain BNI4, active compounds read low 1 | S. cerevisiae deletion strains, locus YNL248C, strain rpa49, active compounds read low 0.959 | S. cerevisiae deletion strains, locus YNL250W, strain rad50, active compounds read low 1.04 | S. cerevisiae deletion strains, locus YNL271C, strain bni1, active compounds read low 1.02 | S. cerevisiae deletion strains, locus YNL298W, strain CLA4, active compounds read low 1.02 | S. cerevisiae deletion strains, locus YNL307C, strain MCK1, active compounds read low 1.02 | S. cerevisiae deletion strains, locus YNL322C, strain KRE1 (second series), active compounds read low 0.954 | S. cerevisiae deletion strains, locus YNL322C, strain KRE1, active compounds read low 0.996 | S. cerevisiae deletion strains, locus YNR049C, strain mso1, active compounds read low 0.96 | S. cerevisiae deletion strains, locus YNR052C, strain pop2, active compounds read low 1.02 | S. cerevisiae deletion strains, locus YOL006C, strain TOP1, active compounds read low 1 | S. cerevisiae deletion strains, locus YOL012C, strain htz1 0.788 | S. cerevisiae deletion strains, locus YOL147C, strain pex11, active compounds read low 1.02 | S. cerevisiae deletion strains, locus YOR001W, strain rrp6, active compounds read low 0.987 | S. cerevisiae deletion strains, locus YOR061W, strain CKA2, active compounds read low 1.01 | S. cerevisiae deletion strains, locus YOR069W, strain VPS5, active compounds read low 1 | S. cerevisiae deletion strains, locus YOR070C, strain gyp1, active compounds read low 0.984 | S. cerevisiae deletion strains, locus YOR080W, strain dia2, active compounds read low 0.974 | S. cerevisiae deletion strains, locus YOR083W, strain WHI5 (second series), active compounds read low 1.03 | S. cerevisiae deletion strains, locus YOR083W, strain WHI5, active compounds read low 0.956 | S. cerevisiae deletion strains, locus YOR106W, strain vam3, active compounds read low 0.928 | S. cerevisiae deletion strains, locus YOR136W, strain idh2, active compounds read low 1.02 | S. cerevisiae deletion strains, locus YOR144C, strain elg1, active compounds read low 1.01 | S. cerevisiae deletion strains, locus YOR184W, strain ser1, active compounds read low 1.02 | S. cerevisiae deletion strains, locus YOR231W, strain MKK1, active compounds read low 0.962 | S. cerevisiae deletion strains, locus YOR265W, strain rbl2, active compounds read low 0.971 | S. cerevisiae deletion strains, locus YOR270C, strain vph1, active compounds read low 0.953 | S. cerevisiae deletion strains, locus YOR290C, strain snf2, active compounds read low 0.919 | S. cerevisiae deletion strains, locus YOR316C, strain cot1, active compounds read low 1.02 | S. cerevisiae deletion strains, locus YPL051W, strain arl3, active compounds read low 0.979 | S. cerevisiae deletion strains, locus YPL055C, strain LGE1, active compounds read low 1.01 | S. cerevisiae deletion strains, locus YPL078C, strain atp4, active compounds read low 0.975 | S. cerevisiae deletion strains, locus YPL106C, strain sse1, active compounds read low 0.951 | S. cerevisiae deletion strains, locus YPL240C, strain hsp82, active compounds read low 0.974 | S. cerevisiae deletion strains, locus YPL256C, strain CLN2, active compounds read low 0.975 | S. cerevisiae deletion strains, locus YPR119W, strain clb2, active compounds read low 1.01 | S. cerevisiae deletion strains, locus YPR141C, strain kar3, active compounds read low 1.02 | S. cerevisiae deletion strains, locus YPR163C, strain tif3, active compounds read low 1.02 | S. cerevisiae deletion strains, locus YPR167C, strain met16, active compounds read low 1.01 | S. cerevisiae deletion strains, strain wtn01, active compounds read low 1.02 | S. cerevisiae strains, strain wild type, active compounds read low 1.01
